Among the data in PubChem BioAssay AID2551 (National Center for Advancing Translational Sciences (NCATS), 2010) are Potency and activity change, negative = inhibition values, retold here.

The whole screen tested about 310,000 compounds, of which about 17,000 (5.5%) were called active. Entries that show only a call come without a potency. Roughly 11% stayed inconclusive and do not appear here. Calls follow the shape of the dose curve; as a rule, active = well fitted inhibition curve with a large enough effect; inconclusive = small, poorly fitted or top-dose-only effect, or effect the other way; inactive = no such curve, though single readings can be large or run the other way. The sample as a whole holds a higher share of actives than the screen did.
Potency is read from the fitted curve at half-maximal effect.

Sequence of Nuclear receptor ROR-gamma (Mus musculus) (P51450 whole entry, looked up, the tested form may be a part): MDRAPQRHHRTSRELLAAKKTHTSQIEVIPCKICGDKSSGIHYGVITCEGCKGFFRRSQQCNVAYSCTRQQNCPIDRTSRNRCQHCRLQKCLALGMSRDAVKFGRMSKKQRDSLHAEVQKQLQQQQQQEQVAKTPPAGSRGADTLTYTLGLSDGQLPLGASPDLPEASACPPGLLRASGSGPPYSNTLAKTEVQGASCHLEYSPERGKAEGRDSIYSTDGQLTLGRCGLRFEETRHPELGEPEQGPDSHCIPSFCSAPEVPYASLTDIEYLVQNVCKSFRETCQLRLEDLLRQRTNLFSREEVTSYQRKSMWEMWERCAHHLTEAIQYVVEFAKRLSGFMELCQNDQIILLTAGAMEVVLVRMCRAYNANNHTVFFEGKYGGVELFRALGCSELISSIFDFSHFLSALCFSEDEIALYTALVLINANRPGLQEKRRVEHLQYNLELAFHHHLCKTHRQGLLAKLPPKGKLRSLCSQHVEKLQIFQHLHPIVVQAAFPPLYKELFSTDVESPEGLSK

The assay has as its target Nuclear receptor ROR-gamma (Mus musculus) (UniProt P51450). Put plainly: qHTS for inhibitors of ROR gamma transcriptional activity. Also: nearly all actives have a fitted effect of over 60% in size. As to conditions: Drosophila S2 Gal4-RORgamma UAS-luciferase reporter, 20 h; series mostly up to 53.6 µM. Put shortly: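 Stably transfected Drosophila Schneider cells are the test system, with ROR gamma fused to Gal4 and luciferase under UAS control; luminescence is read after 20 hr of 700 uM copper sulfate induction at ambient temperature.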
For orientation: qHTS replaces the single test concentration by a dilution series.
Take `CCCC(=O)N1CCN(c2nnc(-c3ccc(C)cc3)c3ccccc23)CC1`: the Potency result is “inactive”. Turning to `O=C(c1ccc(Cl)cc1)n1cnc2ccccc21`, the Potency entry is “inactive”. For the compound `C=C(C)COc1ccc(-c2n[nH]c(C)c2-c2ccccc2)c(O)c1`, the Potency was 7.08 µM (active). Consider `Cc1cc2occ(CC(=O)NNC(=O)c3ccccc3F)c2cc1C`, for which the Potency result was “inactive”. `COc1cc(C(=O)NCC2(c3ccccc3)CCCC2)ccc1OC(C)C`: the Potency result was “inactive”.

In the case of `CCOC(=O)c1ccc(NC(=O)c2ccc(NC(=O)C3CCCO3)cc2)cc1` (centres undefined), the Potency result is “inactive”. Turning to `NS(=O)(=O)c1ccc(CCNC(=S)Nc2ccc(S(N)(=O)=O)cc2)cc1`, the Potency result was “inactive”. With `CC(=O)c1ccc(OC(=O)N2CCOCC2)cc1`, the activity change, negative = inhibition is -0.265% [at 1.91 µM] (inactive). Turning to `COc1cc(C(=O)NC(=S)NCc2ccco2)cc(OC)c1OC`, the Potency is 6.31 µM (active). On the same count and under the same terms, as for `CC(CN1CCOCC1)OC(=O)c1ccc(Cl)cc1Cl` (centres undefined), the entry is “inactive”. The same measure, in the same setting: as for `O=C(CN1CCOC1=O)N1CCCC(Nc2ccc(F)c(F)c2)C1` (centres undefined), the entry is “inactive”; as for `COc1cccc(C(=O)OCc2cc(=O)oc3c(C)c(C)ccc23)c1OC`, “inactive”; as for `Cc1c(C)c2ccc(OCC(=O)N3CCC(C(=O)O)CC3)c(C)c2oc1=O`, “inactive”.

Take `CCOC(=O)COc1cc(O)c2c(=O)cc(-c3ccccc3)oc2c1`: the Potency result is “inactive”. `CCOc1ccccc1NC(=O)Cn1ncc2ccc([N+](=O)[O-])cc21`: the Potency entry was “inactive”.

Turning to `Clc1ccc(-c2nnc(-c3ccccc3)nc2N2CCSCC2)cc1`, the Potency result is “inactive”. On the same count and under the same terms, as for `O=C(NNC(=S)Nc1ccccc1)c1cccc(S(=O)(=O)N2CCOCC2)c1`, the entry is “inactive”; as for `C#CCN(N(C)c1ncc(C(F)(F)F)cc1Cl)S(=O)(=O)c1ccc2ccccc2c1`, “inactive”; as for `COc1ccccc1N1CC(O)=C(c2nc3ccccc3s2)C1=N`, “inactive”. In the case of `COc1cc(/C=N/NC(=O)c2cccnc2)ccc1OC(=O)c1cccc(Br)c1`, the Potency is 11.2 µM (active). The same measure, in the same setting: as for `O=C(CCC(=O)c1cccs1)NC1CCCCCC1`, the entry is “inactive”. Regarding `COc1cccc(-c2nnc(NC(=O)c3ccc(S(=O)(=O)N(CC(C)C)CC(C)C)cc3)o2)c1`, the Potency was 0.282 µM (active). Still for that read-out and setting: as for `Cn1nccc1C(=O)NC1CCCc2c1cnn2-c1ccc(F)cc1F` (centres undefined), the entry is “inactive”; as for `CN(CC1CCCN(CCc2cccc(C(F)(F)F)c2)C1)C(=O)c1ccc2nc[nH]c2c1` (centres undefined), “inactive”; as for `COc1ccc(N(Cc2cc3ccc(C)cc3[nH]c2=O)S(=O)(=O)c2ccccc2)cc1`, “inactive”. Same read-out and setting: the value for `Cc1ccc(-n2cc(CN(C)Cc3nccn3C)c(-c3cccc(C)c3)n2)cc1` was 7.94 µM (active). The same measure, in the same setting: the value for `COC(=O)Cn1cnc2scc(-c3ccc(C)c(C)c3)c2c1=O` was “inactive”; that for `CCOC(=O)CNC(=O)CSc1ncccc1-c1nc2ccccc2[nH]1` was “inactive”; that for `CC(=O)NC(=O)c1ccccc1O` was “inactive”. Turning to `COc1ccccc1OCCNC(=O)CCNC(=O)c1ccccc1Cl`, the Potency entry was “inactive”. In the case of `Cc1cccc(C(=O)Nc2ccc(CC(=O)O)cc2)c1`, the Potency is 7.94 µM (active).

With `CCN(CC)CCn1cnc2c1c(=O)[nH]c(=O)n2Cc1ccccc1`, the Potency entry was “inactive”.

On to `CC(=O)c1c(N2CCN(c3ccc(F)cc3)CC2)nc(=S)n(-c2ccccc2)c1C`, for which the Potency is 14.1 µM (active). With `COc1cc(/C=N/NC(=O)c2cc(C)n(-c3ccc(F)cc3)c2C)cc(OC)c1O`, the Potency entry was “inactive”.

`COc1ccc(-n2c(-c3ccc(OC)c(OC)c3)n[nH]c2=S)cc1`: the Potency was 11.2 µM (active). On the same count and under the same terms, the value for `COC(=O)c1cc(NS(=O)(=O)c2ccc3c(c2)c(=O)n(C)c(=O)n3C)cc(C(=O)OC)c1` was “inactive”; that for `CCc1cccc(OC2OC(CO)C(O)C(O)C2NC(C)=O)c1` (centres undefined) was “inactive”; that for `COc1ccc(NC(=O)CN2C(=O)COc3ccc(S(=O)(=O)N4CCOCC4)cc32)c(OC)c1` was “inactive”. The same measure, in the same setting: as for `O=C(O)CCn1c(Cc2ccccc2)nc2ccccc21`, the entry is “inactive”; as for `O=C1N/C(=C/c2cccn2-c2ccccc2)C(=O)N1c1cccc(Cl)c1`, “inactive”; as for `NS(=O)(=O)c1ccccc1NC(=O)c1c(O)c2ccccc2[nH]c1=O`, “inactive”. Still for that read-out and setting: as for `O=C(COC(=O)c1ccc(Oc2ccccc2)cc1)Nc1nnc(-c2ccccc2)o1`, the figure is 2.82 µM (active).

Turning to `COc1ccc(S(=O)(=O)N(CC(=O)N/N=C/c2ccc(C(=O)O)cc2)Cc2ccccc2)cc1OC`, the Potency result was “inactive”. Same read-out and setting: the value for `CSc1ccccc1NC(=O)CN(C)CC(=O)Nc1ccc(Cl)cc1[N+](=O)[O-]` was 11.2 µM (active); that for `COc1ccc(CCNC(=O)CCC(=O)NC2CCCCC2)cc1OC` was “inactive”. Turning to `CC(C)CC(=O)NC(=S)Nc1ccc(F)cc1F`, the Potency result is “inactive”. Still for that read-out and setting: the value for `Cc1csc(NC(=O)Nc2ccccc2[N+](=O)[O-])n1` was “inactive”; that for `COc1ccc(OC)c(C(C)NC(=S)Nc2ccc(S(=O)(=O)Nc3ncccn3)cc2)c1` (centres undefined) was “inactive”; that for `O=c1[nH]c(=S)[nH]c2[nH]c(=S)[nH]c12` was “inactive”. Still for that read-out and setting: the value for `CCCC[C@H]1COCCS(=O)(=O)N1Cc1cccc(Cl)c1` was “inactive”; that for `COc1ccc(NC(=O)NCCN2CCN(c3ccc(C)cc3)CC2)c(Cl)c1` was “inactive”; that for `COc1ccc(CC(=O)NC(C)CCc2ccccc2)cc1` (centres undefined) was “inactive”. Still for that read-out and setting: as for `CCC1C(=O)NCCN1C(=O)c1ccc2nc(Cc3ccc(OC)cc3)oc2c1` (centres undefined), the entry is “inactive”; as for `CCOC(=O)C1(CCOC)CCN(Cc2cc3ccccc3s2)CC1`, “inactive”. Regarding `CCN(Cc1ccccc1)C(=O)CN1C(=S)NC(C)(C)CC1C` (centres undefined), the Potency is 11.2 µM (active). For `CCc1ccc(N(CC(=O)Nc2sc3c(c2C(=O)OC)CCCC3)S(C)(=O)=O)cc1`, the Potency result was “inactive”. Same read-out and setting: as for `CCOC(=O)C1Cn2c(nc3c(c2=O)C(C)(CC)Cc2ccccc2-3)S1` (centres undefined), the entry is “inactive”.

As to `Cc1ccc(N2C(=O)CN=C2Nc2nc(C)cc(C)n2)cc1`, the Potency entry was “inactive”. Take `O=C(Cn1nnc(-c2ccccc2)n1)NCc1ccc2c(c1)OCO2`: the Potency entry is “inactive”.

In the case of `Cc1ccccc1/C=C\c1nc(O)c([N+](=O)[O-])c(=O)[nH]1`, the Potency result was “inactive”. On to `COc1cccc(NC(=O)CN(C)C(=O)c2ccccc2CCc2ccccc2)c1`, for which the Potency entry was “inactive”. Same read-out and setting: the value for `O=C1CSC(=S)N1c1ccc(Cl)c(Cl)c1` was “inactive”.

As for `Cc1ccc2c(c1)N(S(=O)(=O)c1cc(-c3cc(C)no3)ccc1C)CCO2`, the Potency entry is “inactive”.

On to `CN(CCO)S(=O)(=O)c1ccc2c(c1)C(=O)c1cc(S(=O)(=O)N(C)CCO)ccc1-2`, for which the Potency result is “inactive”. For the compound `COc1ccc2c3c(c(=O)oc2c1)C1O[C@](CCCCN2C(=O)c4ccccc4C2=O)(Cc2c1ccc1ccccc21)O3`, the activity change, negative = inhibition is -28.3% [at 10 µM] (inactive).

For the compound `C/C(=N\NC(=O)Cc1ccccc1[N+](=O)[O-])c1cccnc1`, the Potency entry is “inactive”. For `CC(C)CCSc1ncnc2c1oc1nc3c(cc12)COC(C)(C)C3`, the Potency result is “inactive”. On the same count and under the same terms, the value for `CC1=NN(C(=O)CCCc2ccccc2)C(O)(C(F)(F)F)C1` (centres undefined) was 4.47 µM (active). Same read-out and setting: the value for `COCCc1nn2c(=O)cc(COC(=O)c3cc(OC)c(OC)c(OC)c3)nc2s1` was “inactive”. `COc1ccc(/C=C2\SC(=O)N(CCC(=O)NCCCn3ccnc3)C2=O)cc1`: the Potency result was “inactive”.

As to `C/C(Cc1ccccc1)=N\NC(=O)CNC(=O)c1ccccc1Cl`, the Potency entry is “inactive”. Same read-out and setting: the value for `Cc1cccc(-n2c(C)cc(/C=N\NC(=O)c3cccs3)c2C)c1` was 10 µM (active). The same measure, in the same setting: the value for `Nn1cnnc1N/N=C/c1cc([N+](=O)[O-])c(Cl)cc1Cl` was 11.2 µM (active). Regarding `COc1ccc2nc(NC(=O)NC3CCCCC3)sc2c1`, the Potency result is “inactive”. `CC1=C(C(N)=O)C(c2ccc(Br)cc2)n2ncnc2N1` (centres undefined): the Potency result is “inactive”. On to `COc1ccccc1-n1c(CNC(=O)c2ccccc2)nnc1SCC(=O)Nc1nnc(C)s1`, for which the Potency result is “inactive”. Still for that read-out and setting: the value for `O=C(CC(O)(C(F)(F)F)C(F)(F)F)Nc1ccc(Cl)c(Cl)c1` was 5.01 µM (active). The same measure, in the same setting: the value for `O=C(c1ccc2nc(N3CCOCC3)sc2c1)N1CCN(c2ccc(Cl)cc2)CC1` was “inactive”; that for `CC(NC(=S)Nc1ccc(OC(F)F)cc1)c1ccc(F)cc1` (centres undefined) was 3.16 µM (active); that for `CN(Cc1ccc2nsnc2c1)Cc1nc(Cc2cccc(F)c2)no1` was “inactive”. Regarding `COc1ccc(CN(C)C(=S)Nc2ccc(Cl)cc2Cl)cc1`, the Potency was 17.8 µM (active). Same read-out and setting: as for `Cc1ccccc1C(=O)OC1OC(=O)C(Cl)=C1Nc1ccccc1` (centres undefined), the figure is 11.2 µM (active); as for `CC1CN(S(=O)(=O)c2cccc(C(F)(F)F)c2)CN1C(=O)N1CCOCC1` (centres undefined), “inactive”. On the same count and under the same terms, as for `Cc1ccc(NC(=O)c2nc[nH]c2C(=O)N[C@@H](CCCCNC(=O)OC(C)(C)C)C(=O)OC(C)(C)C)cc1`, the figure is 8.91 µM (active); as for `C/C(=N\NC(=O)Cc1ccc(Br)cc1)c1cccnc1`, “inactive”; as for `COC(=O)c1ccc(COC(=O)c2cnc(Cl)c(Cl)c2)cc1`, “inactive”. Same read-out and setting: the value for `CCOC(=O)C/C(C)=N\Nc1ccc([N+](=O)[O-])cc1[N+](=O)[O-]` was “inactive”. Consider `COc1ccc(NC(=O)c2sc3nc(C)nc(N4CCN(c5ccccn5)CC4)c3c2C)c(OC)c1`, for which the Potency entry was “inactive”. As to `CCOC(=O)c1c(C(C#N)C#N)cc(C)nc1C`, the activity change, negative = inhibition is -1.43% [at 10 µM] (inactive). `CCn1c(=N)n(CC(=O)c2cccc(OC)c2)c2ccccc21`: the Potency was 6.31 µM (active). In the case of `COc1ccccc1-c1nnc(SCC(=O)Nc2ccccc2)o1`, the Potency entry is “inactive”. On the same count and under the same terms, the value for `Cc1nc(-c2ccccc2)sc1C(=O)/C=C/N(C)C` was “inactive”; that for `COc1ccc(CNc2nccs2)cc1` was “inactive”. In the case of `Cc1[nH]c2ccccc2c1/C=N\NC(=O)Cn1nnc(-c2ccccc2)n1`, the activity change, negative = inhibition was 7.95% [at 10 µM] (inactive).

With `Cc1onc(-c2ccccc2)c1C(=O)Nc1ccccc1C#N`, the Potency result is “inactive”. For the compound `CCn1c(C(O)c2cc(OC)ccc2OC)nc2ccccc21` (centres undefined), the Potency entry is “inactive”. The same measure, in the same setting: the value for `O=C(Cc1ccccc1F)NC1CCSc2ccccc21` (centres undefined) was “inactive”. For the compound `O=C(NCCc1c[nH]c2ccccc12)C(=O)NCC1CCCO1` (centres undefined), the Potency entry was “inactive”. Take `COc1ccc2[nH]c3c(C)c4cc[n+](C)cc4c(C)c3c2c1`: the Potency result was “inactive”. On the same count and under the same terms, the value for `Cc1ccc(C)c2[nH]c(=O)c(CN(Cc3cccnc3)C(=S)NCc3ccco3)cc12` was “inactive”; that for `O=C(O)CC/C(=C\c1cc2c(cc1Br)OCO2)c1nc2ccccc2s1` was “inactive”; that for `Cc1ccc(-n2c(C)cc(/C=N\NC(=O)CC(=O)NC(C)C)c2C)cc1` was “inactive”. Consider `CCN(CC)CCn1c(N)c(S(=O)(=O)c2ccccc2)c2nc3ccccc3nc21`, for which the Potency entry was “inactive”.

With `Cc1sc2nc(SCCO)n(-c3ccccc3)c(=O)c2c1C`, the Potency entry is “inactive”. Still for that read-out and setting: the value for `CCc1ccc(N2CC(C(=O)Nc3ccc(S(=O)(=O)Nc4nccs4)cc3)CC2=O)cc1` (centres undefined) was “inactive”; that for `Cc1cccc(-c2noc(CCC(=O)NC3CCCC3)n2)c1` was “inactive”; that for `C=CCn1c(CCNC(=O)c2cccs2)n[nH]c1=S` was 17.8 µM (active). For the compound `CCN1CN(Cc2ccccc2)CNC1=S`, the Potency was 12.6 µM (active). The same measure, in the same setting: the value for `C/C(=N\NC(=O)C(N)=O)c1ccc2c(c1)OCCO2` was “inactive”.
